# Test results from ChEMBL document CHEMBL2218924, “A broad activity screen in support of a chemogenomic map for kinase signalling research and drug discovery” (Biochem J, 2013).
# How the values were obtained:
# [1] = target: Protein kinase C theta type (Homo sapiens) (UniProt Q04759); settings: at 1 µM
# [2] = target: Protein kinase C theta type (Homo sapiens) (UniProt Q04759); settings: at 10 µM
# [3] = target: T1, Serine/threonine-protein kinase D2 (Homo sapiens) (UniProt Q9BZL6); settings: at 1 µM
# T1 sequence (whole entry): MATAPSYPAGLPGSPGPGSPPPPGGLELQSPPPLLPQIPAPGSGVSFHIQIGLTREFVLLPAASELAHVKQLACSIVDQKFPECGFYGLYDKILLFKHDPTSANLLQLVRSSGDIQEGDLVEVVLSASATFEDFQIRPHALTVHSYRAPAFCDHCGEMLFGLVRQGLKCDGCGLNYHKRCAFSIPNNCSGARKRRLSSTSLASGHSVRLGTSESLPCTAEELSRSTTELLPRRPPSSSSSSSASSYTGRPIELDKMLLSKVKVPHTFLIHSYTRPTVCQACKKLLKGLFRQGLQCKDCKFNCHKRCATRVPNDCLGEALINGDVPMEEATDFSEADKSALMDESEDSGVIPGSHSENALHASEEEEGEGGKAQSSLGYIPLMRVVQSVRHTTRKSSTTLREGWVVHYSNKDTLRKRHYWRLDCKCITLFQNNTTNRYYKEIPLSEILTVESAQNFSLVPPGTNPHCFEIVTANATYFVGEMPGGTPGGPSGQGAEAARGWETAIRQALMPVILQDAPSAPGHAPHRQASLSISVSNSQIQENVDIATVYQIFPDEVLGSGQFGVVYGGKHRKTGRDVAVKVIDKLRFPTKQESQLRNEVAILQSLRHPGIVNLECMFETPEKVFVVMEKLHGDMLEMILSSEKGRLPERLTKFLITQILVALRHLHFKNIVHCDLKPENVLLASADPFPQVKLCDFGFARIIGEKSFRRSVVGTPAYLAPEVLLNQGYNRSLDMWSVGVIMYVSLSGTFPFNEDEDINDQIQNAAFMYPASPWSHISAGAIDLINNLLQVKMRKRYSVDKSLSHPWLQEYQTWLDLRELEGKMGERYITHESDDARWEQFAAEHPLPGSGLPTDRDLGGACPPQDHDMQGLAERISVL
# [4] = target: T1, Serine/threonine-protein kinase D2 (Homo sapiens); settings: at 10 µM
# [5] = target: T2, cGMP-dependent protein kinase 1 (Homo sapiens) (UniProt Q13976); settings: at 1 µM
# T2 sequence (whole entry): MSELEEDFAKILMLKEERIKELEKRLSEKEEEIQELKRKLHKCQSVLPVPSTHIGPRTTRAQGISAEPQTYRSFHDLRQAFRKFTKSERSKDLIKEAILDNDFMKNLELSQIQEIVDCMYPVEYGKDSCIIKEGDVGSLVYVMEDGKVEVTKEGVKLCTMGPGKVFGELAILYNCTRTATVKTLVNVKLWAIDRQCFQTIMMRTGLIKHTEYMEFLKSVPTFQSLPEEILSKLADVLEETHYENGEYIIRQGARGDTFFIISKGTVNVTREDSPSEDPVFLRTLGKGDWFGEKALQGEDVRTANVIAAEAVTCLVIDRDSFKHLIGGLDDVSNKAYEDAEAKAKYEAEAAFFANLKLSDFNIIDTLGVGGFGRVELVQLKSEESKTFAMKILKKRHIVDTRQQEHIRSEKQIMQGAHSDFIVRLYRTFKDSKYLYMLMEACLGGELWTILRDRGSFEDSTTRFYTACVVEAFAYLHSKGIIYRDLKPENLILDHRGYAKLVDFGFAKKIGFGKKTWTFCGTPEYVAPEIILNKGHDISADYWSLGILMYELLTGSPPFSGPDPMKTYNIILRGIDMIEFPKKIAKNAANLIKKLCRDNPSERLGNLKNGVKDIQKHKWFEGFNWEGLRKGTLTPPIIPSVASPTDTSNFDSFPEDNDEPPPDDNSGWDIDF
# [6] = target: T2, cGMP-dependent protein kinase 1 (Homo sapiens); settings: at 10 µM
# [7] = target: T2, cGMP-dependent protein kinase 1 (Homo sapiens); settings: at 1 µM; remark: listed apart in the source
# [8] = target: T2, cGMP-dependent protein kinase 1 (Homo sapiens); settings: at 10 µM; remark: listed apart in the source
# [9] = target: T3, MAP kinase-activated protein kinase 5 (Homo sapiens) (UniProt Q8IW41); settings: at 10 µM
# T3 sequence (whole entry): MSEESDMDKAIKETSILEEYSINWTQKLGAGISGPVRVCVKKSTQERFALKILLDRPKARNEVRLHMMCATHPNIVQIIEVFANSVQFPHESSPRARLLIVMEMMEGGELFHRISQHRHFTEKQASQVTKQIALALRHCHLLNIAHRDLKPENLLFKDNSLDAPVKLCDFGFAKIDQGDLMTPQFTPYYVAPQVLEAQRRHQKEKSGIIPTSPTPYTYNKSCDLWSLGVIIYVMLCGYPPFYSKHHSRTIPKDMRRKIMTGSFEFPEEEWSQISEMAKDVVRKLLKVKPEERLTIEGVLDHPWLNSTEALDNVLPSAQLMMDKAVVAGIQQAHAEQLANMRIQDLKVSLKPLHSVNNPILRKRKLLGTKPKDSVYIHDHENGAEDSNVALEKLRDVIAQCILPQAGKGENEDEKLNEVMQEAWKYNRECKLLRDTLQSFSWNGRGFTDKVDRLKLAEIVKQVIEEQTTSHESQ
# [10] = target: Serine/threonine-protein kinase N2 (Homo sapiens) (UniProt Q16513); settings: at 1 µM
# [11] = target: Serine/threonine-protein kinase N2 (Homo sapiens) (UniProt Q16513); settings: at 10 µM
# [12] = target: Tyrosine-protein kinase FRK (Homo sapiens) (UniProt P42685); settings: at 1 µM
# [13] = target: Tyrosine-protein kinase FRK (Homo sapiens) (UniProt P42685); settings: at 10 µM
# [14] = target: Protein kinase C eta type (Homo sapiens) (UniProt P24723); settings: at 10 µM
# [15] = target: T4, Protein kinase C iota type (Homo sapiens) (UniProt P41743); settings: at 1 µM
# T4 sequence (whole entry): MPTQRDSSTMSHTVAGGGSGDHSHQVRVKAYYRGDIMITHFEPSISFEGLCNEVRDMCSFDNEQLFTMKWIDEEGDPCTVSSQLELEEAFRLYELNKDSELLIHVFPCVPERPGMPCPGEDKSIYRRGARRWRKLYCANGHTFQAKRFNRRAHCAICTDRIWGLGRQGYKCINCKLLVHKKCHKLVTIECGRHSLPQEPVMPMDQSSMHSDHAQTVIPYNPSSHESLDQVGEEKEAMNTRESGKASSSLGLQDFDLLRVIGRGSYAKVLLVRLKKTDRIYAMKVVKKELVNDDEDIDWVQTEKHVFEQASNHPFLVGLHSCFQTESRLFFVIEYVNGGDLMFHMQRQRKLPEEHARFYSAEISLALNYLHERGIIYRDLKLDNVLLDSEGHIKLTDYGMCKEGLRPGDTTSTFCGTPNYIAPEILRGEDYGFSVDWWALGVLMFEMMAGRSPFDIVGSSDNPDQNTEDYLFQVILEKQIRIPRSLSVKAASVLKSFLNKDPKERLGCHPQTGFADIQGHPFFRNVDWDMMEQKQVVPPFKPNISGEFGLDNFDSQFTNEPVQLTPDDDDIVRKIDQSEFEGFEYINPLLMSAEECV
# [16] = target: T4, Protein kinase C iota type (Homo sapiens); settings: at 10 µM
# [17] = target: T5, Serine/threonine-protein kinase D1 (Homo sapiens) (UniProt Q15139); settings: at 1 µM
# T5 sequence (whole entry): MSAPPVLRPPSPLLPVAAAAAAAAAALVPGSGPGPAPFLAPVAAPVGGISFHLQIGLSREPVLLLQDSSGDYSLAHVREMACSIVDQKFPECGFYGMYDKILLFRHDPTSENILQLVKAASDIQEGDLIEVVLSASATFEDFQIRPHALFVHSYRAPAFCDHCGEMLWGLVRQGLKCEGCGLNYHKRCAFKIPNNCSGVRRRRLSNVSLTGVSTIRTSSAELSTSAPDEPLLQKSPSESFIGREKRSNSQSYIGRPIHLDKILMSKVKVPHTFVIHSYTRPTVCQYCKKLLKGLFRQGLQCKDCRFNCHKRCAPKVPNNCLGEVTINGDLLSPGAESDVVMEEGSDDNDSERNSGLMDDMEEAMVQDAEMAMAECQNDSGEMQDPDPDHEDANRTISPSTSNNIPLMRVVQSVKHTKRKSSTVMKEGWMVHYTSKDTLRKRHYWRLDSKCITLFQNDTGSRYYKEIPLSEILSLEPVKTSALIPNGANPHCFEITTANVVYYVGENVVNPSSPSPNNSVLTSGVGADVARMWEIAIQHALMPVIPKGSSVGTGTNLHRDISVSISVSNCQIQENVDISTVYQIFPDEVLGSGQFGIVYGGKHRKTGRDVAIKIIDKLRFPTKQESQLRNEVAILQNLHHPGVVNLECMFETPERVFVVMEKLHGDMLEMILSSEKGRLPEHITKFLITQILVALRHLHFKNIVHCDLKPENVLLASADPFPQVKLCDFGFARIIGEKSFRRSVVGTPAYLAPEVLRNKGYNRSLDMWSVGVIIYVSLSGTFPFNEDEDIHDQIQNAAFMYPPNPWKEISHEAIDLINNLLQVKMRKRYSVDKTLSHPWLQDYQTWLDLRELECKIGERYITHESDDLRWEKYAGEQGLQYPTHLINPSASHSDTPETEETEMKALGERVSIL
# [18] = target: T5, Serine/threonine-protein kinase D1 (Homo sapiens); settings: at 10 µM
# [19] = target: T3, MAP kinase-activated protein kinase 5 (Homo sapiens); settings: at 1 µM
# Tyrosine-protein kinase FRK (Homo sapiens), sequence (P42685 whole entry): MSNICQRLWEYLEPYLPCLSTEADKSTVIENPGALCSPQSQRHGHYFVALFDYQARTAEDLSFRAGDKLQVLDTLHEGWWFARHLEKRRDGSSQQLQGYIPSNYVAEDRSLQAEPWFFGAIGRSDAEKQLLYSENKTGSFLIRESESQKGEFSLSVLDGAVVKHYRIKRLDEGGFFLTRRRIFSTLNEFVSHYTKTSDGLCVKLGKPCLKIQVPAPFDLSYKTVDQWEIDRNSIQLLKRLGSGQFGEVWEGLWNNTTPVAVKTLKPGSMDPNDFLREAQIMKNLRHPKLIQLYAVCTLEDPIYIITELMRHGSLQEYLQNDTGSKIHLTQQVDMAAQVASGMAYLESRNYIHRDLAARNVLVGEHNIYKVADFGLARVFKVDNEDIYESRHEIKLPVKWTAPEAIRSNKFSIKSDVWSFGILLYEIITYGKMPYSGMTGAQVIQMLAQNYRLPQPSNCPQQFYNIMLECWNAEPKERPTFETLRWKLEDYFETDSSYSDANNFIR
# Protein kinase C theta type (Homo sapiens), sequence (Q04759 whole entry, looked up): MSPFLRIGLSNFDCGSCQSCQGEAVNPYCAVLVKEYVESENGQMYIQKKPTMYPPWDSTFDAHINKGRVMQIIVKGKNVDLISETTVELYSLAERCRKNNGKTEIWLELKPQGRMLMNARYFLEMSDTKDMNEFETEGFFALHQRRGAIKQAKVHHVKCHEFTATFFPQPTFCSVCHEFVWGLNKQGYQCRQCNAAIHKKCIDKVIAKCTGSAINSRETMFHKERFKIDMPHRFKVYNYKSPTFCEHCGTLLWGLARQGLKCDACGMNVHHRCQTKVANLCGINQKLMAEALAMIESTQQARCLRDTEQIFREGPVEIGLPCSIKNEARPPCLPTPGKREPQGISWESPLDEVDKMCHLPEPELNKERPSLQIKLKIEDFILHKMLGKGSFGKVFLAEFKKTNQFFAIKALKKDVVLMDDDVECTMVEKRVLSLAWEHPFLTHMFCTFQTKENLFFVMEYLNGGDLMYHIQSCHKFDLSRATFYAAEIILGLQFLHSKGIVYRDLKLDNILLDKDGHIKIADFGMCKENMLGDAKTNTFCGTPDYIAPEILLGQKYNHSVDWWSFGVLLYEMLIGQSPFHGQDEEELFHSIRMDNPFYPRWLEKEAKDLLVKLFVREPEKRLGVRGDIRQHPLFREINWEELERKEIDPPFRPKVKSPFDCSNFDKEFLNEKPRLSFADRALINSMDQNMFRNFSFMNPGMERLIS
# Serine/threonine-protein kinase N2 (Homo sapiens), sequence (Q16513 whole entry, looked up): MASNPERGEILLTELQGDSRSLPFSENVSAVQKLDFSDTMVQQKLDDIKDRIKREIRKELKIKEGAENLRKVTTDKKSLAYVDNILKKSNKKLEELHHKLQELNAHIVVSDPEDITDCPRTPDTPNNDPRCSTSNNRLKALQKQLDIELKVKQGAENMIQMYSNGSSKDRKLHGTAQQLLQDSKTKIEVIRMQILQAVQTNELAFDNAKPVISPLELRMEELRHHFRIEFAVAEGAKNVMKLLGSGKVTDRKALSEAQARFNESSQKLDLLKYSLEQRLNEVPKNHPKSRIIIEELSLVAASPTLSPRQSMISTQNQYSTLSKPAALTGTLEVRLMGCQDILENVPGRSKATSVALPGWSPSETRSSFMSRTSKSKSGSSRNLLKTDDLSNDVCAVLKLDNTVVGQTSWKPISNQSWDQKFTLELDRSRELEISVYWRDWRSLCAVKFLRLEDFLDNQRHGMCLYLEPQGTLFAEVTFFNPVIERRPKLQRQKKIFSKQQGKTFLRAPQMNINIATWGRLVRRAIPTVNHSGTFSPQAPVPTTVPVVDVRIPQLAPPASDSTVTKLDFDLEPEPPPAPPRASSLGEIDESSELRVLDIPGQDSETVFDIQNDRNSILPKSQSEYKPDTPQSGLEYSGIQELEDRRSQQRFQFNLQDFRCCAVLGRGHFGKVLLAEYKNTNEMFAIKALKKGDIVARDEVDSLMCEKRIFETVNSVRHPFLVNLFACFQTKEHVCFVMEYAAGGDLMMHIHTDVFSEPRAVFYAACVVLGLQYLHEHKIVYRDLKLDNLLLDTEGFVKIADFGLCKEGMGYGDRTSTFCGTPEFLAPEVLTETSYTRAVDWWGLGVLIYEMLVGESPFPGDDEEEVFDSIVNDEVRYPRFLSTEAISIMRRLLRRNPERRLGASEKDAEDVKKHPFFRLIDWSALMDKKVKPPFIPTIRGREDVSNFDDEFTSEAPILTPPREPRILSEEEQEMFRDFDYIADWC
# Protein kinase C eta type (Homo sapiens), sequence (P24723 whole entry): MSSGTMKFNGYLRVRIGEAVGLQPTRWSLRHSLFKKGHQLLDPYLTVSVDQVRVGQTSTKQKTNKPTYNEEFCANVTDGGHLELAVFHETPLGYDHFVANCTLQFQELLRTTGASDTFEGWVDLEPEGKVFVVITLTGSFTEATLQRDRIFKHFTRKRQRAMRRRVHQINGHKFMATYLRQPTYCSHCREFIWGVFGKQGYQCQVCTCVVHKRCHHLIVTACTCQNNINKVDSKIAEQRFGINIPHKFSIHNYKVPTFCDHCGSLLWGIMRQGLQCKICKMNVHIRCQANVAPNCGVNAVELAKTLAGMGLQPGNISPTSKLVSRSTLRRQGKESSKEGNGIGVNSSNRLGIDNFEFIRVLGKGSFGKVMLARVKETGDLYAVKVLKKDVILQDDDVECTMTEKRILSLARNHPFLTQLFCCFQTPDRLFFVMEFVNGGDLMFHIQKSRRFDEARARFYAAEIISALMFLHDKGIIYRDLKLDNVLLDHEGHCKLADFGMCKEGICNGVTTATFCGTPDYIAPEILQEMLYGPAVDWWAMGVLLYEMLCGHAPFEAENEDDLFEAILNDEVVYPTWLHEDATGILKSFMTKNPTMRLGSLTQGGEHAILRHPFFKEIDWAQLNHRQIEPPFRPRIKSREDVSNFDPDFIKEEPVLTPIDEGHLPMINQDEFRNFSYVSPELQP
compound,measurement,setting,value
O=C(CCCc1ccc(-c2ccccc2F)cc1)Nc1ccc(O)cc1,residual activity,[1],100%
same,residual activity,[2],105%
same,residual activity,[3],110%
same,residual activity,[4],98%
same,residual activity,[5],98%
same,residual activity,[6],100%
same,residual activity,[7],97%
same,residual activity,[8],72%
same,residual activity,[9],64%
same,residual activity,[10],100%
same,residual activity,[11],79%
same,residual activity,[12],97%
same,residual activity,[13],112%
COc1ccc(-c2cnc3c(-c4ccsc4)cnn3c2)cc1,residual activity,[14],76%
same,residual activity,[15],81% (inactive)
same,residual activity,[16],77%
same,residual activity,[17],84%
same,residual activity,[18],97%
same,residual activity,[5],88%
same,residual activity,[6],90%
same,residual activity,[7],99%
same,residual activity,[8],99%
same,residual activity,[19],93%
same,residual activity,[9],84%
same,residual activity,[10],95%
same,residual activity,[11],130%
Oc1cccc(-c2nc(N3CCOCC3)c3oc4ncccc4c3n2)c1,residual activity,[1],84%
same,residual activity,[2],86%
same,residual activity,[15],89% (inactive)
same,residual activity,[17],97%
same,residual activity,[18],89%
same,residual activity,[5],120%
same,residual activity,[8],90%
same,residual activity,[19],98%
NC(=O)c1cccc(-c2cc(Nc3ccc(OC(F)(F)F)cc3)ncn2)c1,residual activity,[14],91%
same,residual activity,[15],92% (inactive)
same,residual activity,[16],69%
same,residual activity,[4],91%
same,residual activity,[9],78%
O=C1Cc2c([nH]c3ccc([N+](=O)[O-])cc23)-c2ccccc2N1,residual activity,[19],80%
same,residual activity,[9],81%
same,residual activity,[12],67%
same,residual activity,[13],46%
N#C/C(=C1/Nc2ccccc2S1)c1ccnc(NCCc2cccnc2)n1,residual activity,[1],95%
same,residual activity,[2],72%
same,residual activity,[17],73%
same,residual activity,[18],36%
same,residual activity,[11],59%
same,residual activity,[12],75%
same,residual activity,[13],72%
O=C1Nc2ccccc2/C1=C\c1c(Cl)[nH]c2ccccc12,residual activity,[14],80%
same,residual activity,[1],81%
same,residual activity,[2],71%
same,residual activity,[17],99%
same,residual activity,[18],65%
same,residual activity,[6],84%
same,residual activity,[8],72%
same,residual activity,[12],83%
same,residual activity,[13],73%
